This is an account of results in PMC11062922 (Nature Chemical Biology, 2023).

Like-named read-outs stand apart in the source and are kept apart here.

Set-up in all cases: species or system human, MV4-11 + K-562 + COLO205 + SK-N-BE2 + OVCAR-8
The subject of one test is CSNK2A1;CSNK2A3. Particulars: read-out: apparent Kd; compound concentrations: 100 nM and 1000 nM (sheet 'Samples'), CATDS: 8.5666768683209493E-2; n = 1.
In another test the test system is CSNK2A2. Particulars: read-out: apparent Kd; compound concentrations: 100 nM and 1000 nM (sheet 'Samples'), CATDS: 9.4804106529145699E-2; n = 1.
The subject of another test is EPHA1. Particulars: read-out: apparent Kd; compound concentrations: 100 nM and 1000 nM (sheet 'Samples'), CATDS: 0.11031803480288301; n = 1.
The next test relates to IRAK3. The following applies: read-out: apparent Kd; compound concentrations: 100 nM and 1000 nM (sheet 'Samples'), CATDS: 0.28099060866519798; n = 1.
A further test relates to NTRK1. The following applies: read-out: apparent Kd; compound concentrations: 100 nM and 1000 nM (sheet 'Samples'), CATDS: 8.3524015841862198E-2; n = 1.
Another test concerns PIP4K2C. The following applies: read-out: apparent Kd; compound concentrations: 100 nM and 1000 nM (sheet 'Samples'), CATDS: 8.5254217094438201E-2; n = 1.
Another test relates to RIPK2. Particulars: read-out: apparent Kd; compound concentrations: 100 nM and 1000 nM (sheet 'Samples'), CATDS: 0.49931357158944301; n = 1.
The next test concerns STK10. The following applies: read-out: apparent Kd; compound concentrations: 100 nM and 1000 nM (sheet 'Samples'), CATDS: 9.3066944796260806E-2; n = 1.
Another test relates to TGFBR2. Particulars: read-out: apparent Kd; compound concentrations: 100 nM and 1000 nM (sheet 'Samples'), CATDS: 0.10303622443246301; n = 1.
The next test has as its system DDR1. Particulars: read-out: apparent Kd, n = 1.
The test system of the next test is DDR2. The following applies: read-out: apparent Kd, n = 1.
In another test the test system is DCTPP1. The following applies: read-out: apparent Kd, compound concentrations: 100 nM and 1000 nM (sheet 'Samples'), n = 1.
For the next test, the system named is EPHB4. Particulars: read-out: apparent Kd; compound concentrations: 100 nM and 1000 nM (sheet 'Samples'), CATDS: 0.37827965470914299; n = 1.
In another test the test system is RIPK3. The following applies: read-out: apparent Kd, compound concentrations: 100 nM and 1000 nM (sheet 'Samples'), n = 1.
Another test concerns FLT3. Particulars: read-out: apparent Kd; compound concentrations:100 nM and 1000 nM (sheet 'Samples'); n = 1.
A further test has as its system MAP2K1. The following applies: read-out: apparent Kd; compound concentrations:100 nM and 1000 nM (sheet 'Samples'); n = 1.
The test system of the next test is NQO1. Particulars: read-out: apparent Kd; compound concentrations:100 nM and 1000 nM (sheet 'Samples'); n = 1.
The subject of the next test is PIK3C3. The following applies: read-out: apparent Kd; compound concentrations:100 nM and 1000 nM (sheet 'Samples'); n = 1.
The test system of a further test is PIK3CD. Particulars: read-out: apparent Kd; compound concentrations:100 nM and 1000 nM (sheet 'Samples'); n = 1.
The next test deals with RIOK2. The following applies: read-out: apparent Kd; compound concentrations:100 nM and 1000 nM (sheet 'Samples'); n = 1.
Another test has as its system SMC4. Particulars: read-out: apparent Kd; compound concentrations:100 nM and 1000 nM (sheet 'Samples'); n = 1.
Another test has as its system PHKG2. Particulars: read-out: apparent Kd; compound concentrations: 100 nM and 1000 nM (sheet 'Samples'), CATDS: 0.27508455171149998; n = 1.
A further test relates to PIK3CG. The following applies: read-out: apparent Kd; compound concentrations: 100 nM and 1000 nM (sheet 'Samples'), CATDS: 0.403949586222208; n = 1.
The subject of the next test is PIK3CA. Particulars: read-out: apparent Kd; compound concentrations:100 nM and 1000 nM (sheet 'Samples'); n = 1.
In a further test the test system is ZAK. The following applies: read-out: apparent Kd; compound concentrations:100 nM and 1000 nM (sheet 'Samples'); n = 1.
In the next test the test system is T1, DJA1.
T1 construct: gene DNAJA1
The following applies: read-out: apparent Kd; compound concentrations: 100 nM and 1000 nM (sheet 'Samples'), CATDS: 0.31646295058989898; n = 1.

A further test relates to EGFR. Particulars: read-out: apparent Kd; compound concentrations: 100 nM and 1000 nM (sheet 'Samples'), CATDS: 7.48044992603729E-2; n = 1.
The subject of a further test is HCK. The following applies: read-out: apparent Kd; compound concentrations: 100 nM and 1000 nM (sheet 'Samples'), CATDS: 0.11641359939997301; n = 1.
The subject of a further test is LYN. Particulars: read-out: apparent Kd; compound concentrations: 100 nM and 1000 nM (sheet 'Samples'), CATDS: 9.0520394407802393E-2; n = 1.
The test system of a further test is MAPK11. Particulars: read-out: apparent Kd; compound concentrations: 100 nM and 1000 nM (sheet 'Samples'), CATDS: 7.53995695049028E-2; n = 1.
The next test relates to TAOK3. Particulars: read-out: apparent Kd; compound concentrations: 100 nM and 1000 nM (sheet 'Samples'), CATDS: 7.5717255281347595E-2; n = 1.
In a further test the test system is TNK1. The following applies: read-out: apparent Kd; compound concentrations: 100 nM and 1000 nM (sheet 'Samples'), CATDS: 0.107193891906807; n = 1.
Another test concerns YES1. Particulars: read-out: apparent Kd; compound concentrations: 100 nM and 1000 nM (sheet 'Samples'), CATDS: 0.13069382201385599; n = 1.
[1] abbreviates: compound concentrations:100 nM and 1000 nM (sheet 'Samples').

In the case of `COc1cc(Nc2nccc(Nc3ccc4c(C)n[nH]c4c3)n2)cc(OC)c1OC` [GW612286X], the potency estimated from few doses with CSNK2A1;CSNK2A3 was 1870 nM; in the test with CSNK2A2, 1370 nM; in the test on EPHA1 it was 909 nM; in the test on IRAK3 it was 122 nM; in the test on NTRK1 it was 2040 nM; with PIP4K2C, 1900 nM. Moreover, the potency estimated from few doses with RIPK2 is 46.6 nM; in the test with STK10 it was 1450 nM; with TGFBR2, 1090 nM.
`COC(=O)Nc1nc2cc(Oc3ccc(NC(=O)Nc4ccccc4)cc3)ccc2[nH]1.Cl` [GW694590A]: the potency estimated from few doses was 426 nM in the test on DDR1 (compound concentrations: 100 nM and 1000 nM (sheet 'Samples'), CATDS: 0.58971878257752297); 799 nM in the test with DDR2 (compound concentrations: 100 nM and 1000 nM (sheet 'Samples'), CATDS: 0.43397569756313797).
`NC(=O)c1cc(-c2ccc(F)cc2)cc(-c2ccncc2)c1N` [GSK620503A]: the potency estimated from few doses is 1520 nM with DCTPP1 (CATDS: 0.31656078381531599), 1070 nM in the test with EPHB4 and 1560 nM in the test with RIPK3 (CATDS: 0.31274412248273797).
Consider `COC(=O)Nc1nc2ccc(Oc3ccc(CC(=O)Nc4cc(C(F)(F)F)ccc4F)cc3)cc2[nH]1` [GW680903X], for which the potency estimated from few doses was 257 nM in the test with DDR1 (setting [1]); 404 nM in the test with DDR2 (setting [1]); 713 nM with FLT3; 2320 nM in the test on MAP2K1; 2020 nM in the test with NQO1; 1510 nM with PIK3C3. The potency estimated from few doses is 104 nM in the test with PIK3CD, 1760 nM with RIOK2 and 1910 nM with SMC4.
Regarding `O=[N+]([O-])c1ccc2c(c1)C(c1ccccc1Cl)=Nc1c[nH]nc1N2` [RO0117162-000], the potency estimated from few doses is 1450 nM in the test on DCTPP1 (CATDS: 0.34611685739606901), 2440 nM in the test on PHKG2 and 1090 nM in the test on PIK3CG.
Regarding `COC(=O)Nc1nc2cc(Oc3ccc(NC(=O)Nc4cccc(SC)c4)cc3)ccc2[nH]1.Cl` [GW697999A], the potency estimated from few doses is 194 nM in the test with DDR1 (setting [1]); 618 nM in the test with DDR2 (setting [1]); 332 nM with FLT3; 205 nM with PIK3CA; 92.1 nM with PIK3CD; 2010 nM in the test on SMC4. Besides, in the test on ZAK, the potency estimated from few doses was 1910 nM.
With `Cn1cc(-c2ccc3c(c2)CCN3C(=O)Cc2cccc(C(F)(F)F)c2)c2c(N)ncnc21` [GSK2606414A], in the test with DDR1 (setting [1]), the potency estimated from few doses is 1550 nM.
For the compound `COC(=O)Nc1nc2cc(Oc3ccc(NC(=O)Nc4cc(F)ccc4F)cc3)ccc2[nH]1.Cl` [GW701424A], the potency estimated from few doses was 242 nM with DDR1 (setting [1]), 1120 nM with DDR2 (setting [1]) and 11.2 nM in the test with PIK3CD.
For `O=C(Nc1cccc(-c2nn3ncccc3c2-c2ccnc(Nc3ccccc3)n2)c1)c1c(F)cccc1F` [GSK198271A], the potency estimated from few doses is 711 nM in the test with DDR1 (compound concentrations: 100 nM and 1000 nM (sheet 'Samples'), CATDS: 0.101729312677661); 111 nM in the test with DJA1; 1600 nM in the test on EGFR; 537 nM in the test with HCK; 933 nM with LYN; 1560 nM with MAPK11. The potency estimated from few doses with RIPK3 (CATDS: 9.4746109979172405E-2) is 836 nM; in the test on TAOK3 it was 1540 nM; with TNK1 it was 635 nM; in the test with YES1, 431 nM.
